Screen size: about 330,000 compounds; about 1,900 (0.58%) were called active. About 4% were inconclusive and are not listed. Cut-off read from the data, not from the text of the source: inconclusive = inhibition above about 70% without an active follow-up result; inactive = below that. The list is a sample of the results. Entries with a potency or affinity are not part of this list.
assay: M. tuberculosis growth inhibition, HTS (AID 449762);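 note: bacterial growth assessed after seven days of incubation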; conditions: M. tuberculosis H37Rv growth inhibition, 7H9 media; at 25 µM; stronger effect = higher value

Row | Structure (SMILES) | inhibition
1 | CSc1ccccc1NC(=O)Cn1nnc(-c2ccc(S(C)(=O)=O)cc2)n1 | -2.14% (inactive)
2 | NC(=O)C1CCN(Cc2nc(-c3ccccc3)no2)CC1 | -14.2% (inactive)
3 | O=c1c2ccccc2cnn1Cc1n[nH]c(=S)n1-c1ccc(F)cc1 | 4.78% (inactive)
4 | CCOC(=O)N/N=C(\C)c1ccc(C)o1 | -1.85% (inactive)
5 | CCOC(=O)N/N=C\c1ccc([N+](=O)[O-])o1 | -1.58% (inactive)
6 | CC(C)NC(=O)N(O)C1N(Cc2ccc3c(c2)OCO3)C(=S)SC1(C)C (stereo unspecified) | 3.94% (inactive)
7 | CCCc1cc(C(=O)OC)c(NC(=O)CCCC(=O)O)s1 | 0.02% (inactive)
8 | Cc1nn(CC(=O)NCCCc2ccccc2)c(=O)c2cc3occc3n12 | 3.16% (inactive)
9 | COc1cccc(NC(=O)CN(C)C(=O)CNC(=O)c2ccc(Oc3ccccc3)cc2)c1 | 7.98% (inactive)
10 | Cc1c(Cl)cccc1NC(=S)N1CCN(C(=O)c2ccco2)CC1 | -0.43% (inactive)
11 | Cc1ccc(N2C(=O)C(CN(C)C)C2c2ccccc2)cc1 (stereo unspecified) | -6.05% (inactive)
12 | COc1ccc(N2C(=O)C(F)(F)C2c2ccc(C)cc2)cc1OC (stereo unspecified) | 60.7% (inactive)
13 | CC1=NN(C(=O)c2c(Br)c(C)nn2C)C(O)(C(F)(F)F)C1 (stereo unspecified) | 0.52% (inactive)
14 | C#CCSc1nc2ccccc2n1C(=O)c1ccc(S(=O)(=O)N2CCCCC2)cc1 | -2.86% (inactive)
15 | COC(=O)C1=C(c2ccc(S(C)(=O)=O)cc2)C[C@@H]2CC[C@H]1N2C(=O)N1CCCCC1 | 3.7% (inactive)
16 | Cc1c(Cl)cccc1NC(=O)NCc1ccccn1 | -11.4% (inactive)
17 | Cc1c(C(=O)NCc2ccccn2)oc2c(Cl)cccc12 | -3.71% (inactive)
18 | CCC1CCCCN1CCCNC(=O)Cn1nc(C)n2nc(-c3ccccc3)cc2c1=O (stereo unspecified) | 1.58% (inactive)
19 | CCSc1nnc(CCNS(=O)(=O)c2ccc(C(C)=O)cc2)n1C | 0.26% (inactive)
20 | S=C(Nc1cc(Cl)cc(Cl)c1)N1CCCC1 | 0.04% (inactive)
21 | CCCn1cnc2c(N)c(C)c(C)cc21 | -11.4% (inactive)

Row | Structure (SMILES) | inhibition
22 | Cc1cc2c(ncn2Cc2ccccc2)c(N)c1C | 2.7% (inactive)
23 | O=C(NNC(=O)C1CCN(c2ncccn2)CC1)c1ccc(F)cc1 | 0.94% (inactive)
24 | CC(=O)OC1N=C(c2ccccc2Cl)c2cc(Br)ccc2N(C)C1=O (stereo unspecified) | -6.48% (inactive)
25 | N#C/C(=C/c1ccc(Br)s1)C(=O)NCCc1c[nH]c2ccccc12 | 3.76% (inactive)
26 | N#C/C(=C/c1ccc(N2CCCCC2)o1)C(=O)NCCc1c[nH]c2ccccc12 | -3.85% (inactive)
27 | CCN1CCc2nc(NC(=O)Cc3ccc4c(c3)OCCO4)sc2C1 | -17.6% (inactive)
28 | CC(C)NC(=O)CCCN1C(=O)c2ccccc2Sc2ncccc21 | 1.48% (inactive)
29 | O=C(O)c1cc(-c2ccncc2)nc2ccc(S(=O)(=O)N3CCOCC3)cc12 | 3.61% (inactive)
30 | O=C(Nc1ccc(N2CCCC2)c(Cl)c1)c1cccs1 | 7.74% (inactive)
31 | O=C(NC(=S)Nc1ccc(N2CCOCC2)c(Cl)c1)c1cccs1 | 3.13% (inactive)
32 | COc1ccc2c(c1)C(=O)N1[C@H]3c4cc(OC)ccc4OC[C@@H]3[C@H](c3ccccc3)[C@]1(C)C(=O)N2 | 1.44% (inactive)
33 | COc1ccc2c(c1)[C@H]1[C@H](CO2)[C@H](c2ccccc2)[C@]2(C)C(=O)Nc3ccc(C)cc3C(=O)N12 | 1.01% (inactive)
34 | O=c1c2cccc3c2c(nn1-c1ccccc1)-c1ccccc1-3 | -2.02% (inactive)
35 | COc1cccc(NC(=O)CN(C)C(=O)c2c(C)nn(CC(C)C)c2Cl)c1 | -7.79% (inactive)
36 | O=C(COc1ccccc1)OCc1csc(Nc2ccccc2)n1 | 11.3% (inactive)
37 | O=C(COc1ccc(Cl)cc1)OCc1csc(Nc2ccccc2)n1 | 4.58% (inactive)
38 | CC1CCCC(NC(=O)COC(=O)c2ccc(Br)o2)C1C (stereo unspecified) | 10.4% (inactive)
39 | COCCN(C(=O)c1cc(-c2ccncc2)nc2ccccc12)c1c(N)n(CC(C)C)c(=O)[nH]c1=O | -4.69% (inactive)
40 | C=C(C)C1Cc2c(C)nn(-c3ccccc3)c2C1 (stereo unspecified) | 5.29% (inactive)
41 | C=C(C)C1Cc2c(C)nn(-c3cccc4ccccc34)c2C1 (stereo unspecified) | 40.9% (inactive)
42 | CC(c1ccccc1)N1C(=O)C2C3C=CC(C4CC34)C2C1=O (stereo unspecified) | 0.61% (inactive)

Row | Structure (SMILES) | inhibition
43 | CCN=C1NN=C(c2cc(C)n(Cc3ccco3)c2C)CS1 | -1.01% (inactive)
44 | Cc1cc(C2=NNC(=NC3CC3)SC2)c(C)n1Cc1ccco1 | 63.5% (inactive)
45 | CCCCn1c(CN2CCN(c3cccc(Cl)c3)CC2)nc2c1c(=O)[nH]c(=O)n2C | 62.7% (inactive)
46 | CC1CCCN(C2(O)C(=O)Nc3ccc(Br)cc32)C1 (stereo unspecified) | 5.15% (inactive)
47 | COCCN(C(=O)COC(=O)c1cc2ccccc2cc1OC)c1c(N)n(Cc2ccccc2)c(=O)[nH]c1=O | -2.06% (inactive)
48 | COc1ccccc1OCC(=O)Nc1ccc(C(N)=O)cc1 | -3.41% (inactive)
49 | CC(=Nc1cccc(O)c1)c1sc2ccccc2c1O | 11.9% (inactive)
50 | CCCn1nc(C(=O)Nc2ccc(S(=O)(=O)Nc3nccs3)cc2)c2ccccc2c1=O | 8.73% (inactive)
51 | O=C(Nc1ccccc1F)Nc1ccccc1Br | 4.25% (inactive)
52 | COc1ccc(Br)cc1/C(C)=N/NC1=NCCN1 | 1.92% (inactive)
53 | CCOc1ccc(Br)cc1/C(C)=N\NC1=NCCN1 | -0.3% (inactive)
54 | CC(C)OCCCN1CC(=O)N2C(c3cccc([N+](=O)[O-])c3)c3[nH]c4ccccc4c3C[C@H]2C1=O (stereo partly specified) | 19.4% (inactive)
55 | CCc1cc(-c2nc(N)ncc2-c2ccc(Br)cc2)c(O)cc1OC | 14.9% (inactive)
56 | CCCc1cc(-c2nc(N)ncc2-c2csc(C)n2)c(O)cc1OC | -5.66% (inactive)
57 | CC(C)C(=O)Nc1nc2ccc(S(C)(=O)=O)cc2s1 | 4.62% (inactive)
58 | O=C(O)c1ccc(-n2c(-c3ccccc3)n[nH]c2=S)cc1 | -4.35% (inactive)
59 | CCN1CCN(Cc2ccccc2C)CC1 | -5.92% (inactive)
60 | Cc1ccccc1CN1CCN(Cc2ccccc2)CC1 | -6.4% (inactive)
61 | CCOC(=O)Cc1csc(SCc2nc3ccccc3c(=O)[nH]2)n1 | -2.6% (inactive)

Reference: PubChem BioAssay AID449762 (Southern Research Specialized Biocontainment Screening …, 2010)
